The nature of experiment [1]: qHTS Assay for Identification of Small Molecule Agonists for Thrombopoietin (TPO) Signaling Pathway (AID 917). Also: % is scaled to controls: 0 for no effect and ±100 for the full control effect. The gist of the method:
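Stimulation at the TPO EC50 (26 pM final) was used to detect activators. Ba/F3 mouse cells bearing human TPO receptor and a luciferase reporter under the Glycoprotein IIb promoter were exposed to compounds for 24 hrs at 37 C.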
For orientation: qHTS replaces the single test concentration by a dilution series.

In experiment [2] the target is Muscarinic acetylcholine receptor M1 (Rattus norvegicus) (UniProt P08482). Briefly: qHTS Assay for Antagonists of Acetylcholine Muscarinic M1 Receptor: Kinetic Measurement of Intracellular Calcium Response (AID 943).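 Also: Fluo-4 calcium signal as peak divided by basal fluorescence over 4 min; series mostly up to about 35 µM; nearly all actives have a fitted effect of over 75% in size.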 In short, it runs like this: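 Antagonism measured as reduction of carbachol-evoked (EC80, 100 nM final) calcium flux in rat M1-CHO cells after 10 min compound exposure. Fluo-4 signal read kinetically; ratio of maximal to basal fluorescence.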
Muscarinic acetylcholine receptor M1 (Rattus norvegicus), sequence (P08482 whole entry, looked up): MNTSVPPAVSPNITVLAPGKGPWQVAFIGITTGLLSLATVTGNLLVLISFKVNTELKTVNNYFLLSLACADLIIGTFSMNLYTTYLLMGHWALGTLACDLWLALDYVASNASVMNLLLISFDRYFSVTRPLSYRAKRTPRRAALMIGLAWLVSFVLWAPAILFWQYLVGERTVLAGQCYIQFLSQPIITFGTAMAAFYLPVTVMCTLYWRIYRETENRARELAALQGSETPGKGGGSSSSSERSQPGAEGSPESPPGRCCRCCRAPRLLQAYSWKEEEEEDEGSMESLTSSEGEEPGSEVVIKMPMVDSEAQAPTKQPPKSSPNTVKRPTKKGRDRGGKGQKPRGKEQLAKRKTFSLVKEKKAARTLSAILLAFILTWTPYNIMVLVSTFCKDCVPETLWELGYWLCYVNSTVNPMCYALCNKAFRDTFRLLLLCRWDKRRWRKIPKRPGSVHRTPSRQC

For experiment [3] the target is unchanged. Briefly: qHTS Assay for Antagonists of Acetylcholine Muscarinic M1 Receptor: Measurement of IP-One Response (AID 944). Also: nearly all actives have a fitted effect of over 75% in size. Also: potency is read from the fitted curve at half-maximal effect. In short, it runs like this: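 IP1 accumulation measured via TR-FRET between d2-IP1 and Eu-cryptate anti-IP1 antibody after carbachol (200 nM, EC80) stimulation for 30 min; rat M1-transfected CHO cells received compound 10 min before agonist.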

For experiment [4], the target named is Pyruvate kinase (Leishmania mexicana) (UniProt Q27686). Briefly: qHTS Validation Assay for Inhibitors of Leishmania Mexicana Pyruvate Kinase (AID 945).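 Also: 0% = DMSO only neutral control wells.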 The gist of the method: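 LmPYK E451W 0.2 nM; 0.5 mM PEP, 0.1 mM ADP, 7 mM MgCl2, 50 mM KCl, imidazole pH 7.2, 0.01% Tween 20, 0.05% BSA; 1 h RT; PKLight luminescence; DMSO-normalized.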
Pyruvate kinase (Leishmania mexicana), sequence (Q27686 2-499 E452W): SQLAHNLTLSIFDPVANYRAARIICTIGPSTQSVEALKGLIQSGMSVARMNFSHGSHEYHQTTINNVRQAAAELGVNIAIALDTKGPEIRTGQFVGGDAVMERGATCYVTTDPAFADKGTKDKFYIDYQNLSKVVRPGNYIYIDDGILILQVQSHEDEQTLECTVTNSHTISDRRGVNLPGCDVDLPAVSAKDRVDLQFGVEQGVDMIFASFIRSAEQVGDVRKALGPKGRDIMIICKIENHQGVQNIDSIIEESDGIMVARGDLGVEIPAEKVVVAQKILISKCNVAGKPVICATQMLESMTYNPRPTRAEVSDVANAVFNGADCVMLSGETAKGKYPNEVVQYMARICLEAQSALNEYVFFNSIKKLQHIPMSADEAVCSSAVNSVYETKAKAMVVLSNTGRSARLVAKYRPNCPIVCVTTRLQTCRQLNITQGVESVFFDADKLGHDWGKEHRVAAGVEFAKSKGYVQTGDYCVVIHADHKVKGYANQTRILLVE
The nature of experiment [5]: Cell Viability - LYMP2-001 (AID 921).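 Also: series mostly up to about 92 µM; 0% = DMSO only and full inhibition = tetraoctylammonium bromide control wells; nearly all actives have a fitted effect of over 70% in size.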 In short, it runs like this: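 Human lymphoblastoid LYMP2-001 cells, 2500 per well, in complete medium, treated 24 h at 37 C. Viability from cellular ATP by CellTiter-Glo luminescence; AC50 from Hill-equation fits of qHTS concentration-response.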
Experiment [6] can be described thus: Confirmation and Secondary Assay for Modulators of Hemoglobin Beta Chain Splicing at IVS2 705 locus (AID 930).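 Also: HeLa cells stably expressing the EGFP-705 splicing reporter; series mostly up to about 46 µM; % of control where 0% means no effect.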 The gist of the method: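 HeLa cells stably carrying EGFP interrupted by mutant beta-globin IVS2-705 intron (CMV-driven) were seeded at 500 cells/well, treated next day with compound for 2 days at 37C; corrected splicing restores EGFP, read as total peak GFP intensity per well.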

The nature of experiment [7]: MultiTox-Fluor Cytotoxicity Assay - LYMP1-001 - Dead Cells (AID 946).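 Also: cells exposed to compound for 16 h; 0% = DMSO and 100% = tetraoctylammonium bromide.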 In short, it runs like this:
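LYMP1-001 lymphoblastoid cells (2500/well) treated 16 h at 37 C. Dead-cell protease cleavage of bis-AAF-R110 read at Ex/Em 485/520. Normalized to DMSO and 15 uM tetraoctylammonium bromide; AC50 from Hill fits.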

Experiment [8] can be described thus: MultiTox-Fluor Cytotoxicity Assay - LYMP1-001 - Live Cells (AID 947).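 Also: 0% = DMSO only and full inhibition = tetraoctylammonium bromide control.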
Experiment [9] is described as follows: qHTS Assay for Identification of Small Molecule Antagonists for Thrombopoietin (TPO) Signaling Pathway (AID 918). Also: potency is read from the fitted curve at half-maximal effect; nearly all actives have a fitted effect of over 60% in size. Particulars: TPO-dependent cell signaling reporter, antagonist mode. The gist of the method: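 Inhibition read as reduced luciferase luminescence after 24 h at 37 C in IL-3-deprived Ba/F3 cells carrying human TPO receptor and GPIIb-promoter reporter, stimulated with 26 pM TPO (final, its EC50) alongside compound.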

Experiment [10] in a line: qHTS Assay for Identification of Small Molecule Agonists for Hypoxia Response Element Signaling Pathway (AID 914; active = well fitted activation curve with a large enough effect in the signal ratio, with a control signal flat, not every such curve was filed as active; the % refers to the signal ratio; also: potency is read from the fitted curve at half-maximal effect; as to activation: % of control where 0% means no effect). Particulars: ME-180 (cervical carcinoma) HRE-bla reporter, beta-lactamase ratio, CoCl2, 17 h; activation: active compounds read high. In short, it runs like this:
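ME-180 cells carrying an HRE-driven beta-lactamase reporter were treated with compounds in a titration series plus an EC50 level of CoCl2 for 17 h at 37 degrees Celsius; CCF4 readout as the 460nm/530nm ratio gave AC50 values.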

Values without a mark were called inactive. Inconclusive results are not listed. Activity calls are given as the source filed them. Unless noted, calls follow the shape of the dose curve; as a rule, active = well fitted curve in the direction sought with a large enough effect; inconclusive = small, poorly fitted or top-dose-only effect, or another doubt; inactive = no such curve, though single readings can be large; an effect the other way counts as inactive or inconclusive.

With `CN=C(N)NCCC[C@H](N)C(=O)O`, the compound was called inactive in experiment [1], in experiment [2] and in experiment [4]. The Potency entry in [3] was “inactive”.
Turning to `Oc1ccc(Cl)cc1Cc1cc(Cl)ccc1O`, the compound was called inactive in [5], in experiment [6] and in experiment [7].
On to `COc1cc([C@H]2Oc3cc([C@H]4Oc5cc(O)cc(O)c5C(=O)[C@@H]4O)ccc3O[C@@H]2CO)ccc1O`, for which the outcome in [5], in experiment [7] and in experiment [8] was inactive.
Turning to `NC(=O)c1ccccc1O`, the compound was called inactive in experiment [5], in [6], in experiment [7] and in experiment [8].
On to `CCCN(CCC)S(=O)(=O)c1ccc(C(=O)O)cc1`, for which the compound was classed as inactive in [5], in [6], in [7] and in experiment [8].
Consider `CN1CCC[C@@H]1CCO[C@](C)(c1ccccc1)c1ccc(Cl)cc1`, for which the Potency in [9] was 10 µM (active). Moreover, the call in experiment [4] was inactive.
Consider `COc1ccc(C(=O)c2ccccc2)c(O)c1`, for which the outcome in experiment [5], in experiment [6], in [7] and in [8] was inactive.
In the case of `CCc1cc(Cl)c(OC)c(C(=O)NC[C@@H]2CCCN2CC)c1O`, in [10], the Potency is 10 µM (active).
For the compound `CCCCCCCCNC(C)C(O)c1ccc(SC(C)C)cc1` (stereo unspecified), the activation in experiment [10] is 0.942%. The compound was classed as inactive in experiment [6].
`CCOc1ccccc1C(N)=O`: the call in experiment [5], in experiment [7] and in experiment [8] was inactive.
Regarding `CC[N+](C)(CC)CCOC(=O)C(O)(c1ccccc1)C1CCCCC1` (stereo unspecified), the activation in [10] was 1.14%.
For the compound `c1ccc(CC2=NCCN2)cc1`, the compound was called inactive in [6].
As for `CCOc1ccc(NC(C)=O)cc1`, the activation in [10] is 2%. Further, the compound was called inactive in experiment [5], in experiment [6], in experiment [7] and in experiment [8].
Regarding `Cc1ccccc1OCC(O)CO` (stereo unspecified), the compound was classed as inactive in experiment [6].
`COc1ccc(-c2cc(C(F)F)nn2-c2ccc(S(N)(=O)=O)cc2)cc1F`: the compound was called inactive in experiment [6].
`C=C[C@H]1CN2CC[C@H]1C[C@@H]2[C@@H](O)c1ccnc2ccc(OC)cc12`: the compound was classed as inactive in experiment [5], in experiment [7] and in [8].
With `NS(=O)(=O)Cc1noc2ccccc12`, the outcome in [1], in experiment [2] and in experiment [4] was inactive. Also, the Potency entry in experiment [3] is “inactive”.
On to `CCN(CC)CCNc1ccc(CO)c2sc3ccccc3c(=O)c12`, for which the outcome in experiment [6] was inactive.
On to `CN(C)CCC[C@@]1(c2ccc(F)cc2)OCc2cc(C#N)ccc21`, for which the compound was called inactive in experiment [1], in [6] and in [4]. The Potency in experiment [3] was 10 µM (active).
As for `COc1ccc(C(=O)c2ccccc2O)c(O)c1`, in experiment [10], the Potency is 5.01 µM (active). The compound was classed as inactive in [6].
Take `CN1CCC(OC(c2ccccc2)c2ccccc2)CC1`: in experiment [6], the call was inactive.
The same measure, in the same setting: in the case of `CCC(Cc1c(I)cc(I)c(N)c1I)C(=O)O` (stereo unspecified) it was “inactive”.
Take `CCCCC(CC)COC(=O)c1ccc(N(C)C)cc1` (stereo unspecified): the compound was called inactive in [5], in experiment [7] and in experiment [8].
With `Oc1c(Cl)cc(Cl)c(Cl)c1Cc1c(O)c(Cl)cc(Cl)c1Cl`, the call in experiment [6] was inactive.
In the case of `C/C=C/c1ccc(O)c(OC)c1`, the outcome in [5], in [7] and in experiment [8] was inactive.
In the case of `OC[C@H]1O[C@@H]2O[C@H]3[C@H](O)[C@@H](O)[C@@H](O[C@H]4[C@H](O)[C@@H](O)[C@@H](O[C@H]5[C@H](O)[C@@H](O)[C@@H](O[C@H]6[C@H](O)[C@@H](O)[C@@H](O[C@H]7[C@H](O)[C@@H](O)[C@@H](O[C@H]8[C@H](O)[C@@H](O)[C@@H](O[C@H]1[C@H](O)[C@H]2O)O[C@@H]8CO)O[C@@H]7CO)O[C@@H]6CO)O[C@@H]5CO)O[C@@H]4CO)O[C@@H]3CO`, the compound was classed as inactive in experiment [5], in experiment [7] and in experiment [8].
Regarding `O=C(O)c1ccc(S(=O)(=O)N(Cl)Cl)cc1`, the outcome in [5], in [6], in experiment [7] and in [8] was inactive.
Regarding `CC(C)(C)NC[C@H](O)COc1nsnc1N1CCOCC1`, the call in [1] and in experiment [4] was inactive. Besides, the Potency result in [3] is “inactive”.
As for `CCN(CC)CCNC(=O)COc1ccc(OC)cc1`, the result in experiment [6] was inactive.
Still for that read-out and setting: then `CC(=O)NO`, with “inactive”.
Take `COc1ccc(C(Cl)=C(c2ccc(OC)cc2)c2ccc(OC)cc2)cc1`: the compound was classed as inactive in [5], in experiment [6], in [7] and in experiment [8].
Regarding `COc1cc(NS(=O)(=O)c2ccc(N)cc2)ncn1`, the outcome in experiment [6] was inactive.
Same read-out and setting: then `CCN(CC)CCOC(=O)C(Cc1cccc2ccccc12)CC1CCCO1` (stereo unspecified), with “inactive”; and `O=C(O)P(=O)(O)O`, with “inactive”.
For the compound `NC(N)=NCc1cccc(I)c1`, the result in experiment [2] and in [4] was inactive. Moreover, in [3], the Potency result was “inactive”.
On to `NCCNc1cccc2ccccc12`, for which the compound was called inactive in experiment [7] and in experiment [8].

The values are drawn from PubChem BioAssay (NCATS).
